PubChem BioAssay AID1159580 (chemical genetic matrix, 2015)
Several values for one entry are separate records, joined by “and”; a condition that tells them apart may be missing. Equal entries are not always repeated. Hit rate of the full screen: of about 5,500 compounds, about 2,000 (36%) were called active. Roughly 18% stayed inconclusive and do not appear here. Cut-off read from the data, not from the text of the source: active = normalized growth mostly below about 0.91 (no sharp cut-off); inconclusive = no clear call, values can overlap the other calls; inactive = mostly above about 0.92. The list shows a part of the results.

Assay: chemical genetic growth profiling, strain panel (AID 1159580);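 note: tested at 20 µM; growth read once vehicle control cultures reached saturation at 30 °C; 1 = growth at the plate median or of vehicle wells; lower values mean less growth of the strain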
Conditions: S. cerevisiae deletion strains, growth OD

Measured: normalized growth

CN1CCCN=C1COC(=O)C(O)(c1ccccc1)C1CCCCC1 (stereo unspecified)
inactive: locus YAL013W, strain DEP1, stronger effect = lower value 1.01 | locus YAL021C, strain ccr4, stronger effect = lower value 1 | locus YAL026C, strain drs2, stronger effect = lower value 0.993 | locus YAL030W, strain snc1, stronger effect = lower value 0.996 | locus YBL061C, strain skt5, stronger effect = lower value 0.987 | locus YBR009C, strain hhf1, stronger effect = lower value 0.994 | locus YBR021W, strain FUR4, stronger effect = lower value 1.03 | locus YBR023C, strain chs3, stronger effect = lower value 0.987 | locus YBR171W, strain sec66, stronger effect = lower value 0.993 | locus YBR229C, strain ROT2, stronger effect = lower value 1.01 | locus YBR231C, strain swc5, stronger effect = lower value 1 | locus YBR279W, strain paf1, stronger effect = lower value 0.993 | locus YCL011C, strain gbp2, stronger effect = lower value 1 | locus YCL016C, strain dcc1, stronger effect = lower value 0.991 | locus YCL029C, strain bik1, stronger effect = lower value 0.99 | locus YCL061C, strain MRC1, stronger effect = lower value 0.994 | locus YCL069W, strain vba3, stronger effect = lower value 0.997 | locus YCR088W, strain abp1, stronger effect = lower value 0.997 | locus YDL005C, strain med2, stronger effect = lower value 0.98 | locus YDL035C, strain GPR1, stronger effect = lower value 1 | locus YDL040C, strain nat1, stronger effect = lower value 0.998 | locus YDL074C, strain BRE1, stronger effect = lower value 1.01 | locus YDL101C, strain DUN1, stronger effect = lower value 1.01 | locus YDL134C, strain PPH21, stronger effect = lower value 1.02 | locus YDL185W, strain tfp1, stronger effect = lower value 1 | locus YDL192W, strain arf1, stronger effect = lower value 0.999 | locus YDR001C, strain nth1, stronger effect = lower value 0.995 | locus YDR069C, strain doa4, stronger effect = lower value 0.99 | locus YDR101C, strain arx1, stronger effect = lower value 0.968 | locus YDR137W, strain rgp1, stronger effect = lower value 0.99 | locus YDR150W, strain NUM1, stronger effect = lower value 1.01 | locus YDR159W, strain sac3, stronger effect = lower value 1 | locus YDR162C, strain NBP2, stronger effect = lower value 1 | locus YDR195W, strain ref2 0.993 | locus YDR297W, strain sur2, stronger effect = lower value 1 | locus YDR318W, strain mcm21, stronger effect = lower value 0.983 | locus YDR334W, strain swr1, stronger effect = lower value 0.989 | locus YDR335W, strain msn5, stronger effect = lower value 0.997 | locus YDR388W, stronger effect = lower value 0.989 | locus YDR392W, strain spt3, stronger effect = lower value 1 | locus YDR502C, strain sam2, stronger effect = lower value 0.994 | locus YEL003W, strain gim4, stronger effect = lower value 0.997 | locus YEL037C, strain rad23, stronger effect = lower value 0.991 | locus YEL061C, strain CIN8 (second series), stronger effect = lower value 0.999 | locus YEL061C, strain CIN8, stronger effect = lower value 1.01 | locus YER015W, strain faa2, stronger effect = lower value 0.978 | locus YER016W, strain bim1, stronger effect = lower value 0.994 | locus YER110C, stronger effect = lower value 0.991 | locus YER111C, strain swi4, stronger effect = lower value 0.995 | locus YER155C, strain BEM2 (second series), stronger effect = lower value 1.01 | locus YER155C, strain BEM2, stronger effect = lower value 1.03 | locus YER167W, strain BCK2, stronger effect = lower value 1.01 | locus YFR010W, strain ubp6, stronger effect = lower value 1.01 | locus YGL078C, strain dbp3, stronger effect = lower value 0.987 | locus YGL086W, strain mad1, stronger effect = lower value 0.992 | locus YGL167C, strain pmr1, stronger effect = lower value 0.987 | locus YGL173C, strain kem1, stronger effect = lower value 0.987 | locus YGL227W, strain vid30, stronger effect = lower value 0.993 | locus YGL240W, strain doc1, stronger effect = lower value 1 | locus YGL248W, strain PDE1, stronger effect = lower value 1.01 | locus YGL253W, strain hxk2, stronger effect = lower value 0.998 | locus YGR078C, strain PAC10, stronger effect = lower value 0.991 | locus YGR135W, strain pre9, stronger effect = lower value 0.978 | locus YGR229C, strain SMI1, stronger effect = lower value 0.99 | locus YGR252W, strain gcn5, stronger effect = lower value 1.05 | locus YHR013C, strain ard1, stronger effect = lower value 0.981 | locus YHR027C, strain rpn1, stronger effect = lower value 0.991 | locus YHR030C, strain SLT2, stronger effect = lower value 1.01 and 0.997 | locus YHR079C, strain IRE1 (second series), stronger effect = lower value 0.988 | locus YHR079C, strain IRE1, stronger effect = lower value 1.01 | locus YHR094C, strain hxt1, stronger effect = lower value 0.985 | locus YHR129C, strain ARP1, stronger effect = lower value 1.02 | locus YHR142W, strain chs7, stronger effect = lower value 0.998 | locus YHR200W, strain rpn10, stronger effect = lower value 0.993 | locus YIL066C, strain RNR3, stronger effect = lower value 1 | locus YIL073C, strain SPO22, stronger effect = lower value 0.999 | locus YIL125W, strain kgd1, stronger effect = lower value 0.998 | locus YIR030C, strain dcg1, stronger effect = lower value 0.985 | locus YJL092W, strain hpr5, stronger effect = lower value 0.997 | locus YJL095W, strain BCK1 (second series), stronger effect = lower value 0.998 | locus YJL095W, strain BCK1, stronger effect = lower value 1 and 1.01 | locus YJL115W, strain asf1, stronger effect = lower value 0.986 | locus YJL129C, strain trk1, stronger effect = lower value 1.02 | locus YJL134W, strain LCB3, stronger effect = lower value 1.01 | locus YJL154C, strain vps35, stronger effect = lower value 0.996 | locus YJL166W, strain qcr8, stronger effect = lower value 0.99 | locus YJL168C, strain set2, stronger effect = lower value 0.992 | locus YJL187C, strain SWE1 (second series), stronger effect = lower value 1.01 | locus YJL187C, strain SWE1, stronger effect = lower value 0.999 | locus YJR043C, strain POL32, stronger effect = lower value 1 | locus YJR066W, strain TOR1, stronger effect = lower value 0.952
